DAT uptake mod – modulates human dopamine transporter uptake under cocaine | Q01959 | LLC-PK1 hDAT cells, [14C]-dopamine uptake with cocaine IC80; actives deviate in either direction | B-score at 10 µM | hit rate 1.3% among 110,000;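 active = Z score or B-score, a plate-position-corrected score, falls beyond the plate's 99.7% confidence bounds, in either direction; inactive = both scores lie inside the 99.7% bounds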;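 also: scored against the spread of the other compound wells on the same plate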
Cav32 inh – human Cav3.2 channel inhibition, primary screen; Cav3.2-expressing cells, Fluo-4 calcium fluorescence FDSS; stronger effect = lower value; B-score at 10 µM; hit rate 4% among 100,000; O95180;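 active = single-dose well whose peak fluorescence ratio is a statistical outlier from its plate by either plate-standardised score or position-corrected B-score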
Target sequence (O95180 whole entry, looked up): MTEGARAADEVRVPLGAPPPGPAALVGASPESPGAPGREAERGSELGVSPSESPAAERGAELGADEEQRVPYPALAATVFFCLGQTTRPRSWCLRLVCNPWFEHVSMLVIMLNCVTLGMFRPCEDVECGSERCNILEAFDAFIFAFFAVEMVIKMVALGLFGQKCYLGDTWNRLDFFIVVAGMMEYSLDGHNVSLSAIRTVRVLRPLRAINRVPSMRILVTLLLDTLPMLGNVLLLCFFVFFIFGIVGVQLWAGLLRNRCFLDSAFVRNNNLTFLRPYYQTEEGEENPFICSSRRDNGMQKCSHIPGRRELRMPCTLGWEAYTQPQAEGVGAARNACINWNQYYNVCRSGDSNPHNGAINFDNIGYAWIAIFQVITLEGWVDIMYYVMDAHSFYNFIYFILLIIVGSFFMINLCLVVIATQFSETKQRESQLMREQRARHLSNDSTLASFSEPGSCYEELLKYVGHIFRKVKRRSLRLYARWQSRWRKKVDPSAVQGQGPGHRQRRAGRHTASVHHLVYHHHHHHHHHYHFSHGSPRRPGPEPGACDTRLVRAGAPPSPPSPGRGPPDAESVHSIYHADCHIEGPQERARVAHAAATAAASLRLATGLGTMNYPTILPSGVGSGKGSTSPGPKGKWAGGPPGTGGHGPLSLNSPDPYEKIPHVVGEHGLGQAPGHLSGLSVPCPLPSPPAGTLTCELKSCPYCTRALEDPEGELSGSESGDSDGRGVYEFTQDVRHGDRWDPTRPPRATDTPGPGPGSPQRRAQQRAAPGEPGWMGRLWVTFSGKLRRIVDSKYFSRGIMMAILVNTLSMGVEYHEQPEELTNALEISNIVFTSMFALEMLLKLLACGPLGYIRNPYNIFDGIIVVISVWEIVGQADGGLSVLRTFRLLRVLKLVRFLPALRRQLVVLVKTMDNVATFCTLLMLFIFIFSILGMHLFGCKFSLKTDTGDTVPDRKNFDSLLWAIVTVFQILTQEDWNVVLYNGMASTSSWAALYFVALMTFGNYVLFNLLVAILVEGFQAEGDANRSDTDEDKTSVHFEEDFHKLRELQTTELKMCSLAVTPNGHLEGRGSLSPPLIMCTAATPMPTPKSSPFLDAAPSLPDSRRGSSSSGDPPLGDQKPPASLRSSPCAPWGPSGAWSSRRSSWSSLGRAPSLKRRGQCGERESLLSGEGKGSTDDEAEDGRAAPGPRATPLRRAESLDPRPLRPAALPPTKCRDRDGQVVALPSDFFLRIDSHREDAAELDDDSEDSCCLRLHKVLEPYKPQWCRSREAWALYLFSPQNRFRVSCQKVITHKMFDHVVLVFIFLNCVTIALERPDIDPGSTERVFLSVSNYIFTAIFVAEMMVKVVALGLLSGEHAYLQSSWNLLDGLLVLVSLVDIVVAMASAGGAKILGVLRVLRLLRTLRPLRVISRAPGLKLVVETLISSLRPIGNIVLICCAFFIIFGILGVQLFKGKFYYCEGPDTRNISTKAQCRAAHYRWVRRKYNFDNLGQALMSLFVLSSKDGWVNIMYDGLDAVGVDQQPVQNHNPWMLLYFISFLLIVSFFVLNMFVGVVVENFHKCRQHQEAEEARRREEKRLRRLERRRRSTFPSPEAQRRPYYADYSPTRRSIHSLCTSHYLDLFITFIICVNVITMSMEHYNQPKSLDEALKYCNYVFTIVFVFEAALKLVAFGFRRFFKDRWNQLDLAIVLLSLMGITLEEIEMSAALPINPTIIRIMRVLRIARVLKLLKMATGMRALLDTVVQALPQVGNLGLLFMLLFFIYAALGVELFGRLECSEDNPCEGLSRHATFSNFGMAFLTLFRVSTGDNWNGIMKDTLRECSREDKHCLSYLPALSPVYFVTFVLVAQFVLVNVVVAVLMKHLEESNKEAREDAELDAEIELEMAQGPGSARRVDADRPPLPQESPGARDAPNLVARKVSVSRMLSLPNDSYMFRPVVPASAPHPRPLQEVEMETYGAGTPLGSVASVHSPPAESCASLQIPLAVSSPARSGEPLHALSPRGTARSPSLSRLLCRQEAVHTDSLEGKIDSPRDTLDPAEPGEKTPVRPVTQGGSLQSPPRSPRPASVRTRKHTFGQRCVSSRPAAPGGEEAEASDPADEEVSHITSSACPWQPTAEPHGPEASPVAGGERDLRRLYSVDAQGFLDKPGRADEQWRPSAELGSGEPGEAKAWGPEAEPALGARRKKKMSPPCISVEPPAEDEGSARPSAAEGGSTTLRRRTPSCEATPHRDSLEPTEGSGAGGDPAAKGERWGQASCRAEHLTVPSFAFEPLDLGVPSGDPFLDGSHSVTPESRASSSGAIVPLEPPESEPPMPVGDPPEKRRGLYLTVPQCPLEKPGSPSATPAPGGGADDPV
PostGolgi yeast – growth inhibition of a yeast mutant, post-Golgi transport screen; post-Golgi transport phenotypic cell assay; inhibition, % at 10 µM; hit rate 0.9% among 98,000;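 also: yeast cells grown in 1536-well plates; yeast grown about 18 h at 30C before absorbance read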
D1 allo mod – allosterically modulates the human D1 dopamine receptor | P21728 | HEK293 D1, CRE-luciferase, dopamine EC30 potentiation; actives deviate in either direction | B-score at 10 µM | hit rate 5.9% among 58,000 | AID 641;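 active = luminescence count or its row- and column-corrected plate score outside the 99.7% band of the plate's sample wells, on either side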
PLAP activator – activates human placental alkaline phosphatase. P05187. hit rate 1.2% among 96,000. activation fold at 20 µM. purified PLAP enzyme, luminescent substrate read-out; stronger effect = higher value; in the data active = activation fold above about 2
PostGolgi ctrl – inhibits growth of the yeast control strain. AID 738. hit rate 5% among 98,000. inhibition, % at 10 µM. efflux-deficient yeast background strain, growth absorbance A615, 16 h
An asterisk follows results filed as active; · = not tested or not shown. Most compounds without a hit are left out; they make up all but 12% or so of the library. Rule as the data show it, unless noted: active = inhibition above about 30%; inactive = the rest.

SMILES	DAT uptake mod	Cav32 inh	PostGolgi yeast	D1 allo mod	PLAP activator	PostGolgi ctrl
C/C(CC(=O)Nc1ccccn1)=N\NC(=O)C(=O)Nc1ccccc1C	3.2*	-0.07	-2	·	1.2	14
COc1ccc(N2CCN(c3oc(-c4ccco4)nc3C#N)CC2)cc1	-0.65	-0.44	32*	0.63	0.8	-3
O=[N+]([O-])c1cc(-n2cnnn2)ccc1N1CCC(Cc2ccccc2)CC1	1.6	-0.017	1	·	1	74*
Cc1cccc(N2C(=O)CSC2c2cccnc2)c1 (stereo not drawn)	0.21	-0.15	20	·	0.9	3
C=CCn1c(C)cc(C(=O)CN2C(=O)NC3(CCCc4ccccc43)C2=O)c1C (stereo not drawn)	-1.9	-0.82	13	·	1.2	7
CCNc1nc(NCC)nc(C(=O)OCCO)n1	-0.51	-0.2	3	·	1.2	2
C/C(=N\NC(=O)c1c[nH]c2ccccc12)c1ccco1	-0.017	0.75	3	·	2.3*	19
CC(C)c1ccc(S(=O)(=O)c2n[nH]n3c2nc(=O)c2ccccc23)cc1	-0.68	-2.6	0	·	·	57*
C[C@H](NC(=O)c1ccccc1Cl)C(=O)OC(C(=O)Nc1cc(C(F)(F)F)ccc1Cl)c1ccccc1 (stereo partly drawn)	0.16	-8.4*	-4	·	1	19
CC1(C)Cc2nc3nc(SCC(=O)NCCc4ccccc4)n(-c4ccccc4)c(=O)c3cc2CO1	0.21	1.3	2	·	1.1	6
O=C(CSc1cn(Cc2ccccc2)c2ccccc12)Nc1nccs1	-0.24	-4.3*	5	-1.5	0.7	2
CCn1cc([N+](=O)[O-])c(C(=O)N2N=C3/C(=C/c4cccs4)CCCC3C2c2cccs2)n1 (stereo not drawn)	1.3	-2.4	·	·	·	·
COc1ccccc1NC(=O)CSc1nc(O)cc(=O)[nH]1	0.21	0.12	20	-0.47	1.1	6
O=C(/C=C/c1ccccc1Cl)c1cccnc1	0.92	-0.81	-12	·	0.9	10
CC(NC(=O)C(Cc1ccccc1)N1C(=O)C2C3CCC(C3)C2C1=O)c1ccccc1 (stereo not drawn)	1.7	-0.0052	-1	·	1.1	32*
COCC(=O)n1nc(-c2ccc(Cl)cc2)nc1NCc1ccc(F)cc1	2.7	-0.24	-3	·	1.1	2
OCCCCNCc1ccc(OCc2ccccc2Cl)cc1	0.093	·	-3	·	1.1	5
COc1ccc(NC2c3ccccc3C(=O)N2c2ccccn2)cc1Cl (stereo not drawn)	-0.11	-2	7	·	0.9	47*
CCOc1cc(C(=S)N2CCC(O)CC2)ccc1OS(=O)(=O)c1ccc(Br)cc1	0.43	-4.9*	-4	·	1.8	14
Cc1cc([N+](=O)[O-])ccc1NC(=S)NC(=O)Cc1ccccc1	0.16	-1.3	-8	·	1	30*
Clc1ccc(OCc2nc(-c3ccncc3)no2)c(Cl)c1	2	-1.4	44*	-0.29	0.7	37*
CC(C)NC(=O)c1c(CSc2ccccc2)noc1C(=O)NCc1ccccc1	2.8*	-0.77	·	·	·	·
Cc1sc2ncn(CC(=O)NCCCC(=O)N3CCN(c4ncccn4)CC3)c(=O)c2c1C	0.8	0.13	2	0.77	1.3	3
COc1ccc(Cn2nnnc2C(CC(C)C)N2CCN(c3ccccc3)CC2)cc1 (stereo not drawn)	-0.055	-3.6	14	·	1.2	63*
CC(C)(C)NC(=O)COC(=O)/C=C/c1ccccc1[N+](=O)[O-]	-0.75	0.18	-3	·	0.9	4
Cc1ccc(C(=O)c2cncc(Br)c2)cc1	-1	0.55	7	-0.36	1	-6
CC(=O)Nc1ccc(S(=O)(=O)NCC(C)NS(=O)(=O)c2ccc(NC(C)=O)cc2)cc1 (stereo not drawn)	-1	-0.042	-10	0.24	1	37*
Cc1ccc(/C=N\Nc2cn[nH]c(=O)c2Cl)cc1	0.76	-5.3*	-3	·	0.9	-1
Brc1ccc(-c2nc3ccccc3s2)s1	-1.3	0.75	13	-0.85	1.1	6
Cc1cccc(NC(=O)c2cccc(NS(=O)(=O)c3ccc(Cl)cc3)c2)c1	0.83	-9.6*	-2	·	1.4	-7

Screening results from PubChem BioAssay.
